Bioassay records as filed in PubChem BioAssay.
Only some compounds are listed: those with a hit (about 3.1% of all), similar ones and a draw of the others.
KKLEB tox: cytotoxicity in KKLEB CF airway cells, primary screen, cytotoxicity control for CF NF-kB inhibitor project, cell-based, uHTS, fluorescence assay plates | 360,000 compounds, 0.36% hits | KKLEB CF airway cells viability, ATPlite luminescence, overnight; hits give low values; cells stimulated with P. aeruginosa culture filtrate | activity change (cytotoxicity), % at 5 µM;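 active = corrected activity change at or below -50% at 5 µM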
HIF-2a block: HIF-2a reporter inhibitors, primary screen, luminescence, 786-0 RCC cells. inhibition, % at 18.8 µM. 786-0 RCC cells HIF-2a reporter, luciferase luminescence, overnight. AID 624352, 2012. 360,000 compounds, 0.72% hits;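 active = inhibition of the luminescence signal of 40% or more relative to plate controls, in a single-dose primary screen at 18.75 µM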
CF NFkB inh: inhibitors of PAF-induced NF-kB signaling, primary screen, cell-based, GFP fluorescence, uHTS | inhibition, % at 5 µM | 360,000 compounds, 0.86% hits | KKLEB NF-kB-GFP reporter, GFP fluorescence overnight;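 active = at least 50% inhibition at 5 µM, scaled per plate between neutral and stimulator controls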;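 also: PAF is a Pseudomonas aeruginosa culture filtrate used as stimulus; plate controls were PAF-stimulated DMSO wells for no effect and unstimulated DMSO wells for full effect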
Peg3 prom inh: Peg3 promoter-driven luciferase inhibitors, primary screen, cell-based, HeLa, luciferase luminescence; HeLa PEG-Prom luciferase reporter, overnight; inhibition, % at 20 µM; 360,000 compounds, 1.7% hits; AID 588405, 2011;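 active = inhibition of at least 50% at 20 µM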
ABHD5-PLIN5 inh: ABHD5-PLIN5 interaction inhibitors, primary screen, cell lysate, split luciferase complementation, luminescence; Perilipin-5 (Homo sapiens) + 1-acylglycerol-3-phosphate O-acyltransferase ABHD5 (Homo …; Split G. princeps luciferase complementation, 4 h; AID 602281, 2012; 360,000 compounds, 0.78% hits; inhibition, % at 4 µM;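 active = inhibition above the mean inhibition across every tested compound plus 3 SD, cut at about 22% in these data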;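 also: 0% = DMSO only wells and the 100% control is not disclosed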
Target sequence (Q00G26 whole entry, looked up): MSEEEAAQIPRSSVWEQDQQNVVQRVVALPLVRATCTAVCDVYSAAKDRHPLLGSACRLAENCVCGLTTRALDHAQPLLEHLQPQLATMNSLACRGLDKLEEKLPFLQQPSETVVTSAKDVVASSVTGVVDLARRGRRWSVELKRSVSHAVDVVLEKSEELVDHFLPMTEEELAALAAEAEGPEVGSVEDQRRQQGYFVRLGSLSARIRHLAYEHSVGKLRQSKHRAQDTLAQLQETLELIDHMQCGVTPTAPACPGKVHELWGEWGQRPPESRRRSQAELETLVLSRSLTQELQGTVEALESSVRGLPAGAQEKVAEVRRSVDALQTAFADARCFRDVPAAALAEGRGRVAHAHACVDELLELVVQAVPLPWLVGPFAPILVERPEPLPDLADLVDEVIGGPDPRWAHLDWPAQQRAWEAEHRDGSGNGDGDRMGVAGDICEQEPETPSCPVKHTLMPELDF
Target sequence (Q8WTS1 whole entry, looked up): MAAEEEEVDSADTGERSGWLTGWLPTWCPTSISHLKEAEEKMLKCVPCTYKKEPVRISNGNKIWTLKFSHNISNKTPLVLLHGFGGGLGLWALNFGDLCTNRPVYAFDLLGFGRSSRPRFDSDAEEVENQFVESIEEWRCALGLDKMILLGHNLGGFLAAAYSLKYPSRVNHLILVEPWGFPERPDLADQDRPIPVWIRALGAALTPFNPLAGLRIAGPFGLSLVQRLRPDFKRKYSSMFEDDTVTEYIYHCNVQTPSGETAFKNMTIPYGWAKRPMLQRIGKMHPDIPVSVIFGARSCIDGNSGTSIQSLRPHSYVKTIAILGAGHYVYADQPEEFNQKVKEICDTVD
MITF TRPM1 inh: inhibitors of MITF-dependent TRPM1 promoter reporter, primary screen, cell-based, SK-MEL-5, single point, luciferase; inhibition, % at 12.5 µM; SK-MEL-5 TRPM1 promoter luciferase, 24 h; 330,000 compounds, 0.83% hits; AID 488899, 2010;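 active = mean inhibition across replicates of 60% or more, whatever share of single replicates reaches that level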
* marks the source's active call; other numbers are inactive results; . = no result shown.

SMILES | KKLEB tox | HIF-2a block | CF NFkB inh | Peg3 prom inh | ABHD5-PLIN5 inh | MITF TRPM1 inh
C(=Nn1cnnc1)c1ccc2c(c1)CCC2 | 19.9 | -4.1 | -28.6 | 0.3 | 7.4 | .
CCNc1ccc(Br)cc(C(=O)/C=C/c2ccc(Cl)cc2Cl)c1=O | -11.9 | -1.2 | -10.2 | 22.9 | 47.0* | 27.0
COc1ccc(CSc2ccc(-c3nc4ccccn4c3NCc3ccccc3)cc2OC)cc1 | -6.0 | -73.8 | 11.3 | 16.2 | 1.6 | 13.2
CCOCCCNC1=C(Cl)C(=O)c2ccccc2C1=O | 1.4 | 30.5 | -0.5 | -92.9 | -10.2 | 30.4
FC(F)(F)c1cc(Cl)c2nc(-c3ccco3)c(Cc3ccccc3C(F)(F)F)n2c1 | . | 21.2 | . | . | 50.6* | .
CCN(C(=O)COC(=O)/C=C/c1c(C)nn(-c2ccccc2)c1C)c1c(N)n(Cc2ccccc2)c(=O)[nH]c1=O | 0.1 | 8.1 | 2.3 | 5.7 | -1.5 | 6.3
CCc1nc2ccccc2c(C(=O)Nc2cc(C)ccc2C)c1C | 0.9 | 21.0 | -10.0 | 18.1 | 5.0 | 4.3
Nc1ccc2nc(-c3ccccc3)sc2c1 | -31.0 | -4.9 | -38.5 | -7.2 | 1.3 | 36.3
Cc1ccc(NC(=S)N/N=C/c2ccc([N+](=O)[O-])s2)cc1 | 5.6 | -55.9 | -1.6 | 6.5 | -10.8 | 69.9*
COc1ccccc1-c1oc2ccccc2c1C#CC1(N)CCCCC1 | -18.1 | 9.3 | 7.6 | 71.6* | 2.0 | 24.8
COc1ccccc1NC(=O)Nc1nc(C(N)C(C)C)cs1 (centres undefined) | -26.7 | -40.0 | 34.0 | -30.7 | 15.5 | .
Cc1ccn2c(NC3CCCCC3)c(-c3cccc(-c4cccc(Cl)c4)c3)nc2c1 | -8.9 | -12.7 | 18.4 | 55.7* | -28.2 | -11.0
Cc1ccc(-c2n[nH]c(=S)n2/N=C/c2ccc(C)o2)cc1 | -4.3 | 14.4 | 16.1 | 20.3 | -11.4 | 3.7
Cc1ccc(SCC(=O)OCC(=O)N2CCN(C(=O)c3ccco3)CC2)c(C)c1 | -0.6 | 14.3 | 16.6 | 4.7 | -7.6 | 7.9
COc1ccc(-c2nn(-c3ccccc3)cc2/C=C/C(=O)OCC(=O)Nc2ccccc2C#N)cc1 | -70.1* | 18.1 | 66.6* | 48.0 | -7.3 | 40.7
CCOC(=O)N1CCN(c2cc(=O)n(-c3ccc(OC)cc3)c(=O)[nH]2)CC1 | -8.6 | 24.6 | 2.6 | 4.9 | 18.4 | -0.2
CCc1ccc(C(=O)c2cncc(Br)c2)cc1 | -12.4 | -179.1 | 43.2 | -203.7 | 6.1 | -69.5
Cn1cc(Br)c(C(=O)Nc2ncc(Br)s2)n1 | 0.5 | -174.8 | -6.0 | -115.0 | 1.3 | -41.4
COc1cc(/C=N/NS(=O)(=O)c2ccc3ccccc3c2)ccc1OCc1ccc(C(=O)O)cc1 | -6.3 | 17.9 | 1.8 | -4.8 | 2.6 | 64.3*
CCCc1ccc(C(O)c2ncc(-c3cccc(C)c3)[nH]2)cc1 (centres undefined) | 4.1 | -84.4 | 14.4 | -40.9 | -18.2 | .
CN1CCCN(S(=O)(=O)c2ccc(O)c(C(=O)O)c2)CC1 | -9.7 | 7.8 | 0.1 | 0.5 | 8.7 | 11.0
COc1ccc(C(=O)C(CN2CCOCC2)c2ccccc2)cc1 (centres undefined) | -60.6* | -19.5 | 54.3* | 98.1* | 19.2 | 83.2*
Cc1cc(F)ccc1NC(=O)Cn1c(C)csc1=O | 7.0 | 6.2 | -4.9 | 7.7 | 2.9 | 7.0
COc1ccc(C(=O)C(CN2CCCC2)c2ccccc2)cc1 (centres undefined) | -57.8* | -5.4 | 53.9* | 104.4* | 2.9 | 64.2*
CC(=O)N(C1=C(N)C(=O)c2ccccc2C1=O)c1ccccc1 | 2.7 | 16.9 | -17.2 | 27.9 | -10.2 | 65.3*
SMILES | KKLEB tox | HIF-2a block | CF NFkB inh | Peg3 prom inh | ABHD5-PLIN5 inh | MITF TRPM1 inh
COc1cc2c(cc1OC)CN(C(=O)c1ccc(N3CCCC3)c([N+](=O)[O-])c1)CC2 | -1.8 | -37.2 | 6.5 | -5.7 | -4.3 | -5.8
Cn1ccnc1C1CCCCN1C(=O)c1cc(COc2ccc(F)cc2Cl)on1 (centres undefined) | -3.5 | -4.7 | 2.4 | -1.3 | 2.0 | -12.6
Nc1c(N(CCC2=CCCCC2)C(=O)COc2ccc(F)cc2Cl)c(=O)[nH]c(=O)n1Cc1ccccc1 | -36.4 | -2.8 | 38.0 | 106.0* | 3.3 | 97.5*
CCCCNc1c(-c2ccc(-c3cccc(Cl)c3)cc2)nc2ccccn12 | -3.4 | -321.5 | -8.0 | -271.6 | -7.1 | -80.1
CC(=O)NC(c1cccs1)c1cc([N+](=O)[O-])c2cccnc2c1O (centres undefined) | 4.8 | 1.6 | 4.8 | 47.7 | 3.2 | 11.5
Cc1noc(NS(=O)(=O)c2ccc(NS(=O)(=O)c3ccc(Cl)cc3)cc2)c1C | -1.1 | 7.2 | 4.8 | 2.8 | -8.7 | -14.2
CC(C)=CCC/C(C)=C/CNC(=O)C[C@H]1C[C@H](C(=O)N2CCOCC2)[C@@]2(C)c3[nH]c4ccc(Cl)cc4c3CCN2C1=O | -13.9 | -22.6 | 28.8 | 55.6* | -1.0 | 8.7
Nc1c(S(=O)(=O)c2cccs2)c2nc3ccccc3nc2n1/N=C/c1cccc(O)c1 | 10.2 | 40.0* | -10.5 | 91.8* | 1.7 | 20.6
COc1ccc2c(-c3cc4ccc(OCc5ccc(F)cc5)cc4oc3=O)cc(=O)oc2c1 | -24.7 | -41.4 | 15.1 | 76.4* | 3.5 | 31.7
Cn1cc(C(CO)Cc2ccccc2)c2ccccc21 (centres undefined) | 6.3 | 11.2 | -2.4 | -9.6 | -5.0 | -5.2
Cc1cc(C)c2c(NC(=O)CCl)nn(C)c2n1 | -16.8 | 9.9 | 16.6 | 52.0* | -1.7 | 3.7
CCc1c(C2(O)CCCCC2)[nH]c2cc(C(F)(F)F)ccc12 | 4.9 | 13.7 | 27.4 | 66.9* | -30.7 | 8.0
CN[C@H]1CC[C@@H](c2ccc(Cl)c(Cl)c2)c2ccccc21 | . | -27.2 | 7.7 | 95.0* | 11.3 | 19.7
O=C(N/N=C/c1ccccn1)c1cc(-c2ccc(Cl)cc2)nc2ccccc12 | -11.0 | -10.6 | -8.4 | -71.0 | -8.3 | 81.2*
CC(C)C1CC(CCNCc2ccc(N(C)C)cc2)(c2ccccc2)CCO1 (centres undefined) | -5.0 | -0.5 | 12.6 | 58.9* | -7.8 | 72.6*
COc1ccc2nc(C)cc(Sc3nc4ccccc4s3)c2c1 | -44.3 | 33.0 | 64.2* | 67.3* | 18.6 | 3.8
